# About 83,000 compounds went through this panel and 20% of them were active in at least one assay; those are over-represented in the sample as a whole.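 96-well plates, one dose, 48 hours. Percent growth reported; active if below 10.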 Unmarked numbers belong to inactive results. Activity calls are given as the source filed them.
# Test system: PC-3 prostate
# Experiment: NCI-60 one-dose screen, 48 h (100 = growth as untreated, 0 = no growth, -100 = all killed)
# Settings: 10 µM unless noted
# Experimental: Growth inhibition of the PC-3 human tumor cell line is measured as a screen for anti-cancer activity. Cells are grown in 96 well plates and exposed to the test compound for 48 hours. Compounds are tested at a single concentration, which is 10^-5 M for most compounds. The reported endpoint is percent growth (GI% or GIPRCNT), where numbers from 0 - 100% represent growth inhibition, and numbers from -100% - 0 represent cell death. For example, a value of 40 represents 60% growth inhibition. A value of 0 means no net growth occurred over the course of the experiment. A value of -40 indicates 40% of cells at the beginning of the experiment died by the end of the experiment. A value of -100 means all cells are dead at the end of the experiment.
# NCI-60 Human Tumor Cell Lines Screen was performed using the standard one-dose NCI protocol, which is described in more detail at https://dtp.cancer.gov/discovery_development/nci-60/default.htm.
# Compounds with GIPRCNT values below 10 were considered active. Activity score was based on GIPRCNT using the following formula: […]
# Score is 0 for GIPRCNT values of 100 or above, 50 for GIPRCNT values of 0, and 100 for GIPRCNT values of -100.
row,Structure (SMILES),growth
1,Cc1cc(C)c(C(=O)c2cccs2)c(C)c1,89.5%
2,COc1cccc(C2=NN(C(C)=O)C(c3cc(OC)c(OC)c(OC)c3)C2)c1 (stereo not given),16.9%
3,O=CN1N=C(c2ccc(Nc3ccnc4cc(Cl)ccc34)cc2)CC1c1ccc(Cl)cc1 (stereo not given),32.3%
4,O=C1CSC(c2ccccc2Cl)N1c1nnc(Cn2nnc3ccccc32)o1 (stereo not given),68.9%
5,COc1ccccc1NC(=O)c1sc2nc3c(cc2c1N)C(=O)CCC3,65.9%
6,Cc1cc(C)nc(NS(=O)(=O)c2ccc(Nc3nc4nc(SCc5ccccc5)nc(-c5ccc(O)cc5)c4c(=O)[nH]3)cc2)n1,67.7%
7,Fc1ccc(-c2nn3c(-c4cc(C(F)(F)F)cc(C(F)(F)F)c4)nnc3s2)cc1,39.2%
8,O=C(N/N=C/c1ccc(Cl)cc1Cl)c1ccccc1Nc1cccc(C(F)(F)F)c1,60.5%
9,CCOC(=O)C(Br)=P(c1ccccc1)(c1ccccc1)c1ccccc1,99.9%
10,O=C1CSC(c2ccccc2O)N1c1nnc(Cn2ccnc2)o1 (stereo not given),64.6%
11,COc1ccc(C(=O)/C=C/c2ccc(C)cc2)cc1OC,51%
12,CCC(=O)Nc1cc2c(cc1Cl)-c1ccccc1C2,80.5%
13,CCOc1cc(/C=C/C(=O)CC(=O)/C=C/c2ccc(OC(=O)CNCCN(CC)CC)c(OCC)c2)ccc1OC(=O)CNCCN(CC)CC,-18.5% (active)
14,O=CNc1ccc2c(c1)Cc1cc([N+](=O)[O-])ccc1-2,32.3%
15,NC(=N\N=C/Cc1ccccc1)/C(N)=N\N=C\Cc1ccccc1,101%
16,COc1cc(/C=C/C(=O)c2c(C)n([O-])c3ccc(Cl)cc3[n+]2=O)cc(OC)c1OC,89.5%
17,CCOC(=O)C1C(=O)NC(C(=O)OCC)(C(=O)OCC)C1CC (stereo not given),92.9%
18,Cc1ccc(-c2c3c(N)nc(-c4ccncc4)nc3nc3c2c(C)nn3-c2ccccc2)cc1,62.8%
19,CSc1nc2nc3c(c(-c4ccc(C)cc4)c2c(=O)[nH]1)CN(C)C/C3=C\c1ccc(C)cc1,98.5%
20,OCCCc1n(Cc2ccc3ccccc3c2)c2ccccc2[n+]1Cc1ccc2ccccc2c1,22.9%

row,Structure (SMILES),growth
1,FC(F)(F)c1ccc(-c2cnc(-c3nn[nH]n3)nc2NC2CCCCCC2)cc1,28.5% [50 µM]
2,CC(=O)N1N=C(c2ccc3c(c2)OCO3)CC1c1c(C)nn(-c2ccccc2)c1N(C)Cc1ccccc1 (stereo not given),34.3%
3,COC(=O)c1c(NC(=O)CSc2nnnn2-c2ccc(OC)cc2)sc(C)c1C,85%
4,Cn1cnc([N+](=O)[O-])c1Sc1nc(N)nc2nc[nH]c12,56.2%
5,O=C(CN1CCN(c2ccc(Cl)cc2)CC1)N1CCN(c2nnc(-c3ccc(Cl)cc3)c(-c3ccc(Cl)cc3)n2)CC1,30.5%
6,Cc1ccccc1NC(=O)NC(CC(N)=O)c1ccc2c(c1)nc(-c1cccc(Oc3ccc(C(C)(C)C)cc3)c1)n2CCCN1CCCCC1C (stereo not given),29.7%
7,O=C1NCCc2c1noc2-c1ccccc1,94.5%
8,FC(F)(F)c1cc(-c2nnc3n2N=C(N2CCCC2)CS3)cc(C(F)(F)F)c1,84.2%
9,CCOC(=O)OCC(=O)[C@@]1(O)CC[C@H]2[C@@H]3CCC4=CC(=O)CC[C@]4(C)[C@H]3[C@@H](O)C[C@@]21C,92%
10,[N-]=[N+]=NCc1ncc(-c2ccc(C(F)(F)F)cc2)c(NC2CCCCCC2)n1,35.6% [50 µM]
11,COc1cc(C2CC(C3C(=O)N(C)C(=O)N(C)C3=O)=NN2C=O)cc(OC)c1OC (stereo not given),75.9%
12,COc1ccc2c(c1)sc1nc(-c3ccc(Br)cc3)cn12,101%
13,Nc1ccc2c(c1)C(=O)c1cc(Cl)c(Cl)cc1-2,74.9%
14,COC(=O)C1CCN(S(=O)(=O)c2ccc(-c3ccccc3)cc2)CC1,90.3%
15,COc1ccc(Oc2ccccc2NC(=O)CNC(=O)c2cccc3ccccc23)cc1,21.5% [5 µM]
16,O=C1Nc2ccc(C(=O)O)c(O)c2C1=O,95.7%
17,CS(=O)(=O)N1CCN(Cc2cc3nc(-c4cccc5[nH]ncc45)nc(N4CCOCC4)c3s2)CC1 (tested in a mixture with another compound),6.61% (active)
18,CC1CN(/N=C/c2ccc([N+](=O)[O-])o2)C(=N)O1 (stereo not given),89.5%
19,O=C1Nc2ccc(Cl)cc2/C1=C/c1cccs1,93.4%
20,CCCCCCCCCCNCCSS(=O)(=O)O,88.7%

# From PubChem BioAssay (NCI)
